Read-out in assay [1]: Tissue plasminogen activator (tPA), PLAT (gene 5327)
Put plainly: BSK_BE3C_tPA: BioMAP Diversity Plus: BE3C Assay for Tissue plasminogen activator (tPA) Biomarker Activity (AID 2283041).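 For outcome: tPA level quantified by ELISA one day after compound addition.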 As to conditions: primary human bronchial epithelial cells; actives raise or lower the signal. A digest of the protocol:
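Gain- or loss-of-signal in tPA, measured by ELISA, derived by bidirectional fitting against DMSO. Cells: human primary bronchial epithelial; read at 24 h after chemical dosing.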

Read-out in assay [2]: Interleukin-8 (IL8), CXCL8 (gene 3576)
Put plainly: BSK_CASM3C_IL8: BioMAP Diversity Plus: CASM3C Assay for Interleukin-8 (IL8) Biomarker Activity (AID 2283042).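 Note: IL-8 protein level quantified by ELISA.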 As to conditions: primary human coronary artery smooth muscle cells; actives raise or lower the signal.

Read-out in assay [3]: Human Leukocyte Antigen - DR isotype (HLADR), HLA-DRA (gene 3122)
Kind of assay: BSK_CASM3C_HLADR: BioMAP Diversity Plus: CASM3C Assay for Human Leukocyte Antigen - DR isotype (HLADR) Biomarker Activity (AID 2283043).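 Note: cell-surface HLA-DR protein level quantified by ELISA.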 Conditions: primary human coronary artery smooth muscle cells; actives raise or lower the signal.

Read-out in assay [4]: Macrophage colony-stimulating factor (MCSF), CSF1 (gene 1435)
Kind of assay: BSK_CASM3C_MCSF: BioMAP Diversity Plus: CASM3C Assay for Macrophage colony-stimulating factor (MCSF) Biomarker Activity (AID 2283044).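 Note: M-CSF protein amount quantified by ELISA after 24 h exposure.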 As to conditions: primary human coronary artery smooth muscle cells; actives raise or lower the signal.

Read-out in assay [5]: Low-density lipoprotein receptor (LDLR), LDLR (gene 3949)
Kind of assay: BSK_CASM3C_LDLR: BioMAP Diversity Plus: CASM3C Assay for Low-density lipoprotein receptor (LDLR) Biomarker Activity (AID 2283045).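 Note: LDLR protein level on the cell surface quantified by ELISA.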 Conditions: primary human coronary artery smooth muscle cells; actives raise or lower the signal.

Read-out in assay [6]: Monocyte Chemoattractant Protein-1 (MCP1), CCL2 (gene 6347)
Kind of assay: BSK_CASM3C_MCP1: BioMAP Diversity Plus: CASM3C Assay for Monocyte Chemoattractant Protein-1 (MCP1) Biomarker Activity (AID 2283046).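 Note: MCP-1 level quantified by ELISA 24 h after dosing.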 As to conditions: primary human coronary artery smooth muscle cells; actives raise or lower the signal.

The nature of assay [7]: BSK_CASM3C_Proliferation: Cell Proliferation Assessment in the BioMAP Diversity Plus: CASM3C Assay (AID 2283047).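 Note: sulforhodamine B total protein stain as relative cell number at 560 nm; sub-confluent cells exposed 48 h before staining; fitted both ways against DMSO so gain or loss of cell number.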 Conditions: primary human coronary artery smooth muscle cells.
Read-out in assay [8]: Monokine induced gamma interferon (MIG), CXCL9 (gene 4283)
Kind of assay: BSK_CASM3C_MIG: BioMAP Diversity Plus: CASM3C Assay for Monokine induced gamma interferon (MIG) Biomarker Activity (AID 2283048).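 Note: MIG protein level measured by ELISA.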 As to conditions: primary human coronary artery smooth muscle cells; actives raise or lower the signal.

Read-out in assay [9]: serum amyloid A (SAA), SAA1 (gene 6288)
Kind of assay: BSK_CASM3C_SAA: BioMAP Diversity Plus: CASM3C Assay for serum amyloid A (SAA) Biomarker Activity (AID 2283049).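 Note: SAA protein level quantified by ELISA.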 Conditions: primary human coronary artery smooth muscle cells; actives raise or lower the signal.

Assay [10] in a line: BSK_CASM3C_SRB: Viability Assessment in the BioMAP Diversity Plus: CASM3C Assay (AID 2283050).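 Note: total protein by SRB staining as cytotoxicity measure in parallel cultures; cells exposed to compound for 24 h.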 Conditions: primary human coronary artery smooth muscle cells.
Read-out in assay [11]: Thrombomodulin, THBD (gene 7056)
Kind of assay: BSK_CASM3C_Thrombomodulin: BioMAP Diversity Plus: CASM3C Assay for Thrombomodulin Biomarker Activity (AID 2283051).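 Note: thrombomodulin protein level measured by ELISA 24 h after dosing.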 As to conditions: primary human coronary artery smooth muscle cells; actives raise or lower the signal.

Read-out in assay [12]: Tissue Factor, F3 (gene 2152)
Kind of assay: BSK_CASM3C_TissueFactor: BioMAP Diversity Plus: CASM3C Assay for Tissue Factor Biomarker Activity (AID 2283052).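 Note: cell surface tissue factor protein level read by ELISA.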 Conditions: primary human coronary artery smooth muscle cells; actives raise or lower the signal.

Read-out in assay [13]: Interferon-gamma inducible Protein 10 (IP10), CXCL10 (gene 3627)
Put plainly: BSK_hDFCGF_IP10: BioMAP Diversity Plus: hDFCGF Assay for Interferon-gamma inducible Protein 10 (IP10) Biomarker Activity (AID 2283053). As to conditions: primary human foreskin fibroblasts; actives raise or lower the signal. The essentials: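 Cells: human dermal foreskin fibroblasts. Exposure: 24 h post-dosing. Detection: IP-10 ELISA, with values expressed against DMSO controls and fitted in both directions.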

Read-out in assay [14]: Urokinase-type plasminogen activator receptor (uPAR), PLAUR (gene 5329)
Kind of assay: BSK_CASM3C_uPAR: BioMAP Diversity Plus: CASM3C Assay for Urokinase-type plasminogen activator receptor (uPAR) Biomarker Activity (AID 2283054).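 Note: cell-surface uPAR protein level quantified by ELISA.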 Conditions: primary human coronary artery smooth muscle cells; actives raise or lower the signal.

Read-out in assay [15]: Vascular cell adhesion molecule 1 (VCAM1), VCAM1 (gene 7412)
Kind of assay: BSK_CASM3C_VCAM1: BioMAP Diversity Plus: CASM3C Assay for Vascular cell adhesion molecule 1 (VCAM1) Biomarker Activity (AID 2283055).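 Note: VCAM-1 protein level quantified by ELISA on the cells.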 As to conditions: primary human coronary artery smooth muscle cells; actives raise or lower the signal.

Read-out in assay [16]: Collagen III, COL3A1 (gene 1281)
Kind of assay: BSK_hDFCGF_CollagenIII: BioMAP Diversity Plus: hDFCGF Assay for Collagen III Biomarker Activity (AID 2283056). As to conditions: primary human foreskin fibroblasts; actives raise or lower the signal. A digest of the protocol:
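Human foreskin primary fibroblasts were exposed to test chemicals for 24 h, after which collagen III was quantified by ELISA. Activity was fitted bidirectionally against DMSO as negative control and baseline.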

Read-out in assay [17]: Epidermal growth factor receptor (EGFR), EGFR (gene 1956)
Kind of assay: BSK_hDFCGF_EGFR: BioMAP Diversity Plus: hDFCGF Assay for Epidermal growth factor receptor (EGFR) Biomarker Activity (AID 2283057). As to conditions: primary human foreskin fibroblasts; actives raise or lower the signal. The essentials: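 Dosing human primary skin fibroblasts, then measuring surface EGFR by ELISA at 24 h, gives the endpoint; gains and losses relative to DMSO were fitted in both directions.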

Read-out in assay [18]: Interleukin-8 (IL8), CXCL8 (gene 3576)
Put plainly: BSK_hDFCGF_IL8: BioMAP Diversity Plus: hDFCGF Assay for Interleukin-8 (IL8) Biomarker Activity (AID 2283058). Conditions: primary human foreskin fibroblasts; actives raise or lower the signal. A digest of the protocol:
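hDFCGF human dermal fibroblasts; 24 h chemical exposure; IL-8 by ELISA; bidirectional curve fit vs DMSO baseline; gain or loss of signal scored.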

A short description of assay [19]: BSK_hDFCGF_Proliferation: Cell Proliferation Assessment in the BioMAP Diversity Plus: hDFCGF Assay (AID 2283059).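 Note: curves fitted for both rise and fall of signal versus DMSO baseline.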 Conditions: primary human foreskin fibroblasts. The essentials: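 Primary human foreskin fibroblasts, sub-confluent; […]; 10% TCA fix, 0.1% SRB stain, A560 total protein. Gain/loss fitted bidirectionally vs DMSO control.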
Read-out in assay [20]: Macrophage colony-stimulating factor (MCSF), CSF1 (gene 1435)
Put plainly: BSK_hDFCGF_MCSF: BioMAP Diversity Plus: hDFCGF Assay for Macrophage colony-stimulating factor (MCSF) Biomarker Activity (AID 2283060). As to conditions: primary human foreskin fibroblasts; actives raise or lower the signal. A digest of the protocol: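 Human foreskin primary fibroblasts were treated with test chemical for 24 h, and M-CSF was then measured by ELISA. Data were fitted bidirectionally against DMSO as the negative control and activity baseline.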

AC50 and outcome data for five molecules are collected here from PubChem BioAssay (EPA / NIEHS).

Molecules are shown by their SMILES. The source made the active and inactive calls. Rule for the calls: active = hit-call score of the fitted dose curve at least 0.9, where 1 is the maximum; inactive = score below 0.9.

By AC50 is commonly meant the concentration giving half of the maximal activity seen. As for `c1ccc(Sc2ccccc2)cc1`, the AC50 in [1] was 20 µM (active); in assay [3], 20 µM (active); in assay [4], 14.9 µM (active); in [9], 20 µM (active); in [10], 29.8 µM (active); in assay [12], 20 µM (active). Also, the AC50 was 29.3 µM (active) in assay [13]; 20 µM (active) in assay [15]; 29.9 µM (active) in assay [16]; 29.6 µM (active) in [19]; 28.1 µM (active) in [20]. In addition, the result in [2], in [5], in [6], in assay [7], in assay [8] and in assay [11] was inactive. Further, the result in [14], in assay [17] and in assay [18] was inactive.

`C[C@]12CC[C@@H]3c4ccc(O)cc4CC[C@H]3[C@@H]1CC[C@@H]2O`: the result in [1], in assay [2], in [3], in [5], in [6] and in assay [9] was inactive. The result in assay [10], in assay [11], in assay [12], in assay [13], in [14] and in assay [15] was inactive. Moreover, the outcome in assay [17], in assay [18] and in [20] was inactive. Further, the AC50 in assay [4] is 3.24 µM (active); in assay [7], 13.4 µM (active); in assay [8], 12.2 µM (active); in assay [16], 20 µM (active); in assay [19] it was 22.8 µM (active).

Consider `CC(=O)OC(C)(C)C1CC=C(C)CC1` (stereo not given), for which the AC50 in [1] was 27.7 µM (active); in assay [3] it was 31.5 µM (active); in assay [4], 35.3 µM (active); in [6] it was 32.6 µM (active); in assay [7] it was 29.6 µM (active); in assay [10], 28.6 µM (active). Moreover, the half-maximal activity concentration (AC50) is 31.7 µM (active) in assay [14], 34.8 µM (active) in [15] and 18.5 µM (active) in [19]. In addition, the outcome in assay [2], in assay [5], in [8], in [9], in assay [11] and in assay [12] was inactive. Further, the outcome in assay [13], in assay [16], in [17], in [18] and in [20] was inactive.

Take `CC=CC(=O)C1=C(C)C=CCC1(C)C`: the outcome in assay [1], in assay [2], in assay [3], in assay [4], in assay [5] and in assay [6] was inactive. Moreover, the outcome in assay [7], in assay [8], in assay [9], in assay [10], in assay [11] and in assay [12] was inactive. The result in [13], in [14], in [15], in [16], in assay [17] and in [18] was inactive. Besides, the result in assay [19] and in assay [20] was inactive.

With `CC1=CC(C)C(C=O)C(C)C1` (stereo not given) (tested in a mixture with another compound), the outcome in assay [1], in [2], in assay [3], in assay [4], in [5] and in assay [6] was inactive. For the same molecule, the result in [7], in [8], in assay [9], in [10], in assay [11] and in assay [12] was inactive. In addition, the result in [13], in assay [14], in assay [15], in assay [16], in assay [17] and in assay [18] was inactive. For the same molecule, the result in assay [19] and in assay [20] was inactive.
